Potency and outcome data for eight compounds are collected here from PubChem BioAssay (Tox21).

Records with an inconclusive call do not appear. Calls of active or inactive are those of the source. Unless noted, calls come from the whole dose curve; as a rule, active = well fitted curve in the direction sought with a large enough effect in the repeat runs; inconclusive = weak or mixed curves; inactive = no such curve, though single readings can be large; an effect the other way counts as inactive or inconclusive.

Test [1] can be described thus: A CellTox Green Cytotoxicity Assay to monitor cytotoxicity in HepG2 cells - 24 hour (AID 1224878). Note: nearly all actives have a fitted effect of over 45% in size. Note: potency is the fitted concentration of half-maximal effect. The essentials: (§1)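 Real-time cytotoxicity: fluorescence of a cell-impermeant cyanine dye binding DNA of dead HepG2 cells, measured repeatedly (0–40 h) during compound exposure at 37 C. Cells seeded 600/well with reagent, dosed after 5 h.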
A short description of test [2]: A CellTox Green Cytotoxicity Assay to monitor cytotoxicity in HepG2 cells - 40 hour (AID 1224879). Note: nearly all actives have a fitted effect of over 40% in size. Note: potency is the fitted concentration of half-maximal effect. The essentials:
as §1

Test [3] in a line: qHTS RealTime-Glo MT Cell Viability Assay in HEK293 cells - 0 hour (AID 1224880). Note: top concentration of the series differs between compounds; nearly all actives have a fitted effect of over 45% in size. Summed up:
(§2)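 Luminescence, which tracks viable cell number through reduction of the prosubstrate to a NanoLuc substrate, was read over continuous 37 C culture. Cells (600/well) were premixed with reagent and rested 5 h before 23 nL of compound in DMSO was pinned.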

Test [4] in a line: A CellTox Green Cytotoxicity Assay to monitor cytotoxicity in HEK293 cells - 32 hour (AID 1224881). Note: nearly all actives have a fitted effect of over 40% in size. Note: potency is the fitted concentration of half-maximal effect. Summed up:
(§3)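 Fluorescence from a DNA-binding dye excluded by viable cells was measured repeatedly in the same HEK293 wells (600 cells/well) during continuous compound exposure at 37 C. Each assay gives one read point: 0, 8, 16, 24, 32 or 40 h.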

The nature of test [5]: A CellTox Green Cytotoxicity Assay to monitor cytotoxicity in HepG2 cells - 0 hour (AID 1224882). Note: nearly all actives have a fitted effect of over 35% in size. Note: potency is the fitted concentration of half-maximal effect. Summed up:
as §1

Test [6] is described as follows: A CellTox Green Cytotoxicity Assay to monitor cytotoxicity in HepG2 cells - 32 hour (AID 1224883). Note: nearly all actives have a fitted effect of over 50% in size. Note: potency is the fitted concentration of half-maximal effect. Summed up:
as §1

Test [7] in a line: A CellTox Green Cytotoxicity Assay to monitor cytotoxicity in HEK293 cells - 8 hour (AID 1224884). Note: nearly all actives have a fitted effect of over 35% in size. Note: potency is the fitted concentration of half-maximal effect. Summed up:
as §3

The nature of test [8]: qHTS RealTime-Glo MT Cell Viability Assay in HepG2 cells - 16 hour (AID 1224885). Note: nearly all actives have a fitted effect of over 50% in size. The essentials:
(§4)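 Viability was tracked continuously by NanoLuc luminescence from prosubstrate reduced by living HepG2 cells, at successive time points over 40 h of compound exposure. Cells with reagent were preincubated 5 h at 37 °C before compound addition.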

Test [9] is described as follows: qHTS RealTime-Glo MT Cell Viability Assay in HEK293 cells - 8 hour (AID 1224887). Note: top concentration of the series differs between compounds; nearly all actives have a fitted effect of over 50% in size. The essentials:
as §2
For orientation: Quantitative high-throughput screening tests each substance at several concentrations.

A short description of test [10]: A CellTox Green Cytotoxicity Assay to monitor cytotoxicity in HEK293 cells - 16 hour (AID 1224888). Note: nearly all actives have a fitted effect of over 35% in size. Note: potency is the fitted concentration of half-maximal effect. The essentials:
as §3

The nature of test [11]: qHTS RealTime-Glo MT Cell Viability Assay in HepG2 cells - 0 hour (AID 1224889). Note: nearly all actives have a fitted effect of over 50% in size. The essentials:
as §4

The nature of test [12]: A CellTox Green Cytotoxicity Assay to monitor cytotoxicity in HepG2 cells - 8 hour (AID 1224890). Note: nearly all actives have a fitted effect of over 45% in size. The essentials:
as §1

Test [13] is described as follows: qHTS assay to identify small molecule antagonists of the estrogen receptor alpha (ER-alpha) signaling pathway using the BG1 cell line in the presence of 0.1 nM 17-beta-estradiol - cell viability counter screen (AID 1259241). Note: nearly all actives have a fitted effect of over 40% in size. Summed up: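 In this screen, hormone-deprived VM7Luc4E2 cells were seeded at 4,000 per well, dosed with compound and 0.1 nM estradiol final, and incubated 22 hr at 37C and 5% CO2; fluorogenic live-cell protease signal reported viability.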

The nature of test [14]: qHTS assay to identify small molecule antagonists of the androgen receptor (AR) signaling pathway using the MDA cell line in the presence of 0.5 nM R1881 - cell viability counter screen (AID 1259242). Note: nearly all actives have a fitted effect of over 45% in size. Summed up: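 Live-cell protease activity was measured by CellTiter-Fluor fluorescence after 30 min. Before that, MDA-kb2 MMTV-luciferase cells had 16 hr at 37C without CO2, exposed to test compounds and 0.5 nM R1881 final.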

Test [15] addresses Estrogen receptor (Homo sapiens) (UniProt P03372). Kind of test: qHTS assay to identify small molecule antagonists of the estrogen receptor alpha (ER-alpha) signaling pathway using the BG1 cell line in the presence of 0.1 nM 17-beta-estradiol (AID 1259244). Note: nearly all actives have a fitted effect of over 50% in size. The essentials:
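Luciferase luminescence (ONE-Glo, 30 min at room temperature) was read after 22 hr at 37C exposure to compounds plus 17beta-estradiol at 0.1 nM final. Cells were VM7Luc4E2 with endogenous ER-alpha and an ERE-driven luciferase, pre-cultured 5 days in hormone-depleted medium.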

Test [16] can be described thus: qHTS assay to identify small molecule HDAC inhibitors (AID 1259364). Summed up:
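Luminescence read after 30 min room-temperature HDAC-Glo incubation measures cellular class I/II HDAC activity. Compounds were applied for 2 hr at 37 C to HCT-116 wild-type cells seeded the day before.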

Test [17] in a line: qHTS assay to identify small molecule HDAC inhibitors - cell viability counter screen (AID 1259365). The essentials: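 Measured quantity is CellTiter-Glo luminescence from wild-type HCT-116 cells after compound incubation of 2hr at 37C, 5% CO2; reagent developed 30min at room temperature.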
The nature of test [18]: qHTS RealTime-Glo MT Cell Viability Assay in HEK293 cells - 24 hour (AID 1224886). Summed up:
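Viability tracked continuously by luminescence as live cells reduce a prosubstrate for NanoLuc; HEK293 cells preincubated 5 h, compound-treated at 37 C, and read at 0, 8, 16, 24, 32 and 40 h.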

For test [19], the target named is Androgen receptor (Homo sapiens) (UniProt P10275). The test can be described thus: qHTS assay to identify small molecule antagonists of the androgen receptor (AR) signaling pathway using the MDA cell line in the presence of 0.5 nM R1881 (AID 1259243). Note: nearly all actives have a fitted effect of over 50% in size. The essentials: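 Luminescent reporter readout (ONE-Glo, 30 min, room temperature) after 16 hr co-treatment of MDA-kb2 cells with test compounds and 0.5 nM R1881 final, at 37C without CO2. The MMTV-driven luciferase responds to both AR and GR.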

Test [20] can be described thus: qHTS assay to identify small molecule phospholipidosis (PLD) inducers (AID 1259344; active = well fitted curve in the direction sought with a large enough effect; an effect the other way counts as inactive or inconclusive). Summed up: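 Read-out is LipidTOX Red fluorescence (ex 595/em 615) imaged in HepG2 cells after 24 h compound exposure at 37 C, with Hoechst nuclear counterstain (ex 352/em 461) allowing per-cell normalisation.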

Sequence of Estrogen receptor (Homo sapiens) (P03372 whole entry, looked up): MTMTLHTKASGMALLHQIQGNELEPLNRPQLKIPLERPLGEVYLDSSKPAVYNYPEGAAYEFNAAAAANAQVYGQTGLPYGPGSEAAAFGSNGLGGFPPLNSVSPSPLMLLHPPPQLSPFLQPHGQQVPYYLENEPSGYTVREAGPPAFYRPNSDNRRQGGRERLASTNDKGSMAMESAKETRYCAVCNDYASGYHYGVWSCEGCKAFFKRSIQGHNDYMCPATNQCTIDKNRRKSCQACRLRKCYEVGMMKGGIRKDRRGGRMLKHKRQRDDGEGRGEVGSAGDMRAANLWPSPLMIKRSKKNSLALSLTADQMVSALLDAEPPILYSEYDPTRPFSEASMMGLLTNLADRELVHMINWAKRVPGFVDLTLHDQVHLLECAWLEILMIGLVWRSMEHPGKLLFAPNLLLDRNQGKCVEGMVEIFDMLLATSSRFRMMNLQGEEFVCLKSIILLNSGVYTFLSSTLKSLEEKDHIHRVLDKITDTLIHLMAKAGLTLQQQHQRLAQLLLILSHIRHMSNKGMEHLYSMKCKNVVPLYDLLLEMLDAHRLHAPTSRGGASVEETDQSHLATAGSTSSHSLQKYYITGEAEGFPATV
Sequence of Androgen receptor (Homo sapiens) (P10275 whole entry, looked up): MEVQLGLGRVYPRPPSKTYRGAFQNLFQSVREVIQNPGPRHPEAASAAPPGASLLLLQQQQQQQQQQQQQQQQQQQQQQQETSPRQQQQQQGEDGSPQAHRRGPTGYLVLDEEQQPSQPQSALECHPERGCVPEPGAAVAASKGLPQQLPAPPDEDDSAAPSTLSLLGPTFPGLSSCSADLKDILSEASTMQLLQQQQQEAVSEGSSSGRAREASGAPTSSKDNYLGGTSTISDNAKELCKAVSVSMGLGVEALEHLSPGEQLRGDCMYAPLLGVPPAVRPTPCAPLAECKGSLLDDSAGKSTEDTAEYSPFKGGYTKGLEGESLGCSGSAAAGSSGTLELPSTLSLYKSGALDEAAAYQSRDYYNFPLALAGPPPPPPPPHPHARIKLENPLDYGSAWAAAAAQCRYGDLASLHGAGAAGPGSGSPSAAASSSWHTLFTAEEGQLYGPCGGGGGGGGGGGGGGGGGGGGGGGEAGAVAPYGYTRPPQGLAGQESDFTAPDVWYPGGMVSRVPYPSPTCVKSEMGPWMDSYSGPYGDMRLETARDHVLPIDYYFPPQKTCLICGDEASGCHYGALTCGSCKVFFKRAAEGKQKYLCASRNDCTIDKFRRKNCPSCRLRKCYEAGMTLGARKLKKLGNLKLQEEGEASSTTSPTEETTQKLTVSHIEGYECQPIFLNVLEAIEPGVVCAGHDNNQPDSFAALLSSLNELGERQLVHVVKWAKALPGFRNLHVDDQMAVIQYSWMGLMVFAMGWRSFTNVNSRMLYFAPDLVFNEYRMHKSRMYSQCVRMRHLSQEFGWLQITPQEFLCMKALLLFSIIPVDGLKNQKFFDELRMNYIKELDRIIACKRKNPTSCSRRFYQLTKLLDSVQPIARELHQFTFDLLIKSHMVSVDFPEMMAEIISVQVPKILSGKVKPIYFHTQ

In the case of `CCOC(=O)CC(C(C)=O)C(C)=O`, the Potency result in test [1], in [2], in test [3], in test [4], in [5] and in test [6] was “inactive” throughout. For the same compound, the Potency entry in test [7], in [10], in test [11], in [12] and in [16] was “inactive” each time. Besides, the call in test [8], in test [9], in test [13], in test [14], in test [15] and in test [17] was inactive.
Consider `COc1cc(OC)cc(OC)c1`, for which the Potency entry in test [1], in [2], in test [3], in [4], in test [5] and in test [6] was “inactive” in each case. The Potency result in [7], in [10], in test [11], in test [19], in [20] and in test [16] was “inactive” throughout. For the same compound, the call in test [8], in test [18], in test [9], in [13], in test [14] and in test [15] was inactive. Further, in test [17], the result was inactive.
Take `O=c1c(O)c(O)c1=O`: the Potency entry in test [1], in test [2], in test [3], in test [4], in test [5] and in test [6] was “inactive” in each case. Further, the Potency entry in [7], in test [10], in test [11] and in test [12] was “inactive” in each case. Further, the outcome in test [8], in test [18], in test [9], in [13], in [14] and in test [17] was inactive.
In the case of `COC(=O)N/N=C/c1c[n+]([O-])c2ccccc2[n+]1[O-]`, the Potency in test [1] was 23.9 µM (active); in test [2] it was 23.9 µM (active); in test [4], 21.3 µM (active); in [5], 23.9 µM (active); in test [6], 23.9 µM (active); in [7] it was 23.9 µM (active). In addition, in [10], the Potency was 21.3 µM (active). Moreover, the Potency entry in [3], in test [11], in test [20] and in [16] was “inactive” in each case. In addition, the compound was called inactive in [8], in test [18], in test [9], in [13], in test [14] and in [15]. In addition, the compound was called inactive in test [17].
In the case of `C=COCCCCO`, the Potency result in [1], in [2], in [3], in test [4], in [5] and in [6] was “inactive” each time. Further, the Potency result in test [7], in test [10], in [11] and in test [12] was “inactive” each time. Also, the outcome in test [8], in [18], in [9], in test [13], in [14] and in test [15] was inactive. In addition, in [17], the result was inactive.
Consider `CCCCCCCCCCCCCC(=O)OCC`, for which the Potency result in [1], in test [2], in [3], in test [4], in test [5] and in test [6] was “inactive” each time. The Potency entry in test [7], in test [10], in test [11], in [12] and in test [16] was “inactive” throughout. Also, the result in [8], in test [18], in test [9], in [13], in test [14] and in test [17] was inactive.
With `CC[C@@]1(c2ccccc2)NC(=O)N(C)C1=O`, the Potency result in test [1], in test [2], in test [3], in test [4], in test [5] and in [6] was “inactive” in each case. In addition, the Potency entry in test [7], in test [10], in [11], in test [12], in [20] and in [16] was “inactive” throughout. For the same compound, the result in test [8], in test [9], in test [13], in test [14] and in test [15] was inactive.
Consider `Cc1ccc(O)c(C(=O)c2ccccc2)c1`, for which the Potency entry in test [1], in [2], in test [3], in test [4], in test [5] and in test [6] was “inactive” each time. For the same compound, the Potency result in [7], in test [10], in test [11], in test [12] and in test [16] was “inactive” in each case. Moreover, the call in test [8], in test [18], in [9], in test [13], in [14] and in test [17] was inactive.
